Unmarked numbers belong to inactive results. The source made the active and inactive calls. The call rests on the fitted dose curve; in most records, active means well fitted activation curve with a large enough effect in the repeat runs; inconclusive means weak or mixed curves; inactive means flat fitted curve, though single readings scatter.
target: Androgen receptor (Homo sapiens) (UniProt P10275); assay: qHTS assay to identify small molecule agonists of the androgen receptor (AR) signaling pathway using the MDA cell line (AID 743040; further: nearly all actives have a fitted effect of over 20% in size); conditions: MDA-kb2 AR-luc cells, MMTV luciferase, 16 h; series mostly up to 70.3 µM; activity change: at the top concentration
Sequence (P10275 whole entry, looked up): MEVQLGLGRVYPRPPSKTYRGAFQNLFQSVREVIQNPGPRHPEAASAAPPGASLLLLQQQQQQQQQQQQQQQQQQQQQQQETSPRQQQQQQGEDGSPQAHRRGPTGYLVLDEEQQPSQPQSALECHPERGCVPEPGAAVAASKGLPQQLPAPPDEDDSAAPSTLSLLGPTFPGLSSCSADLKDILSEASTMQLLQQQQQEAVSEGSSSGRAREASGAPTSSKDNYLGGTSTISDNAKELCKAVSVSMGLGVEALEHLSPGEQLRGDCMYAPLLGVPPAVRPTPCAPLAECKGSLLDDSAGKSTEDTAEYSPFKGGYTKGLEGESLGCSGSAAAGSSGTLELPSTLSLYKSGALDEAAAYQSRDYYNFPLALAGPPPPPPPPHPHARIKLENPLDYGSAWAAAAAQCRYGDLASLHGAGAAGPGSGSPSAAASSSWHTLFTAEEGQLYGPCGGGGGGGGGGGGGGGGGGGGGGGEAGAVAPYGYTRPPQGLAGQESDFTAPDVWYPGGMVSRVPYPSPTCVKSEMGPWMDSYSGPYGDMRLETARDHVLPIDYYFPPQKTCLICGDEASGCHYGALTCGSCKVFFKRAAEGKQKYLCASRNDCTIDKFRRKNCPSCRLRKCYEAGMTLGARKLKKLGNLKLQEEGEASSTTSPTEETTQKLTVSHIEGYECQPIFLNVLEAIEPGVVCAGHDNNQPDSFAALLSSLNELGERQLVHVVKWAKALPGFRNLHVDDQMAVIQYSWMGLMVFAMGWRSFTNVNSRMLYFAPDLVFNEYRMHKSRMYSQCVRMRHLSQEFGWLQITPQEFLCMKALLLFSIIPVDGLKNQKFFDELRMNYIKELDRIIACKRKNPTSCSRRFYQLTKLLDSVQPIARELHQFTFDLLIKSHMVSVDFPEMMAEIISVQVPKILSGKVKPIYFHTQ
Text: National Center for Advancing Translational Sciences [NCATS]
NIH Chemical Genomics Center [NCGC]
U.S. Environmental Protection Agency [EPA]
National Institutes of Environmental Health Sciences [NIEHS]
National Toxicology Program [NTP]
U.S. Food and Drug Administration [FDA]
Androgen receptor (AR), a nuclear hormone receptor, plays a critical role in AR-dependent prostate cancer and other androgen related diseases. Endocrine disrupting chemicals (EDCs) and their interactions with steroid hormone receptors like AR may cause disruption of normal endocrine function as well as interfere with metabolic homeostasis, reproduction, developmental and behavioral functions. To identify the compounds that activate AR signaling, MDA-kb2 AR-luc cell line (from ATCC, deposited by Wilson et al.) was used to screen the Tox21 10K compound library. MDA-kb2 AR-luc cell line is human breast carcinoma cell line that was stably transfected with a luciferase reporter gene under control of the MMTV promoter containing response elements for both androgen receptor (AR) and glucocorticoid receptor (GR).
Tox21 Assay Protocol Summary:
MDA-kb2 AR-luc cells were dispensed at 3,000 cells/5 uL/well of culture medium into white wall/solid-bottom 1536-well plates using a Multidrop Combi (ThermoFisher Scientific, Waltham, MA) dispenser. After the assay plates were incubated at 37C and 0% CO2 for 5 h, 23 nL of compounds dissolved in DMSO, positive controls or DMSO only was transferred to the assay plate by a Pintool station (Kalypsys, San Diego, CA). The plates were incubated at 37C and 0% CO2 for 16 h. Then 4 uL of ONE-Glo reagent (Promega, Madison, WI) was added to each plate using a Bioraptr Flying Reagent Dispenser (FRD) workstation (Beckman Coulter, Indianapolis, IN, USA) and luminescence was quantified on a ViewLux (PerkinElmer, Shelton, CT) plate reader after 30 min incubation at room temperature.
On the % scale 0 is the no-effect control and ±100 the full control effect.

Row | Structure (SMILES) | Potency | activity change
1 | O=C(O)Cc1sc(-c2ccccc2)nc1-c1ccc(Cl)cc1 | inactive | –
2 | CCC(C)N(C)C(=O)c1cc2ccccc2c(-c2ccccc2Cl)n1 (stereo not given) | – | -8.94%
3 | CC(C)c1ccc2c(C(C)C)cc(C(C)C)c(S(=O)(=O)O)c2c1 | – | 2.01% [at 95 µM, active compounds read high]
4 | CC(C)(C)c1cc(O)c(C(C)(C)C)cc1O | – | -11.7%
5 | CN1CCN(C2=Nc3ccccc3Sc3ccc(Cl)cc32)CC1 | – | -3.91%
6 | CC(C)CCCC(C)CCO (stereo not given) | – | 0.0129%
7 | COc1ccc(C(C)=O)cc1 | – | -0.885% [at 95 µM, active compounds read high]
8 | O=C(C(=O)c1ccc(Br)cc1)c1ccc(Br)cc1 | – | 3.05% [at 32.5 µM, active compounds read high]
9 | CC(=O)N(O)CCCCCNC(=O)CCC(=O)N(O)CCCCCNC(=O)CCC(=O)N(O)CCCCCN | – | -2.33% [at 32.5 µM, active compounds read high]
10 | CC[C@]12CCCN3CCc4c(n(c5ccccc45)C(=O)C1)[C@@H]32 | – | -2.59% [at 32.5 µM, active compounds read high]
11 | O=C(CCN1CCN2CCCC2C1)N1c2ccccc2Sc2ccc(Cl)cc21 (stereo not given) | – | -7.77%
12 | NC(N)=N/N=C/c1c(Cl)cccc1Cl | – | -9.6%
13 | C=C(C)C(=O)OCCOc1ccccc1 | – | -0.99%
14 | C=C(C)C(=O)OC(C)C | – | -0.14%
15 | CCCCCCc1ccc(N)cc1 | – | 0.66%
16 | NCCCN(CCO)CCO | – | 1.48%
17 | O=C(O)COC(=O)Cc1ccccc1Nc1c(Cl)cccc1Cl | – | 0.252% [at 32.5 µM, active compounds read high]
18 | c1ccc(OCc2ccc(CCCN3CCOCC3)cc2)cc1 | – | -6.4%
19 | O=C(O)c1cccc(N(Cc2cccnc2)c2ccc(OC(F)F)c(OC(F)F)c2)c1 | – | 0.432%
20 | CNCC[C@@H](Oc1ccccc1C)c1ccccc1 | – | -6.54%

Row | Structure (SMILES) | Potency | activity change
21 | NC(=S)N/N=C/c1cccnc1 | – | 3.11%
22 | COC(=O)CSc1cc(N=c2sc(=O)n3n2CCCC3)c(F)cc1Cl | – | -0.681%
23 | O=C(NS(=O)(=O)/C=C/c1cccs1)c1ccc(F)cc1Br | – | 11.7%
24 | CC(C(=O)O)c1ccc(C(=O)c2ccccc2)s1 (stereo not given) | – | 7.41% [at 32.5 µM, active compounds read high]
25 | CN(C)CC/C=C1\c2ccccc2COc2ccccc21 | – | -2.64%
26 | Cc1cc(O)ccc1N | – | 0.128% [at 95 µM, active compounds read high]
27 | CCCCOC(O)CC (stereo not given) | – | 0.798%
28 | O=[N+]([O-])c1cc[n+]([O-])cc1 | – | -5.81%
29 | Cc1cc(NC(=O)C(=O)O)cc(C)c1Oc1ccc(O)c2c1CCC2 | – | -1.67%
30 | NC(N)=NN=C(/C=C/c1ccc([N+](=O)[O-])o1)/C=C/c1ccc([N+](=O)[O-])o1 | – | -13.2%
31 | CCOc1nc2cccc(C(=O)O)c2n1Cc1ccc(-c2ccccc2-c2nn[nH]n2)cc1 | – | -5.38%
32 | COCCOCCOCCOCCOC | – | 1.73%
33 | C1CCC2OC2C1 (stereo not given) | – | -0.848% [at 95 µM, active compounds read high]
34 | O=C(O)[C@@H]1[C@H]2C[C@H]3c4[nH]c5ccccc5c4CCN3C[C@@H]2CC[C@@H]1O | – | 0.228% [at 32.5 µM, active compounds read high]
35 | O=C(c1ccc(O)cc1)c1ccc(O)cc1 | – | -3.34%
36 | Cc1cc(C)c(S(=O)(=O)O)cc1N=Nc1cc(S(=O)(=O)O)c2ccccc2c1O | – | 0.228%
37 | N[C@H]1C(O)O[C@H](CO)[C@H](O)[C@@H]1O (stereo not given in full) | – | 0.153%
38 | COc1ccccc1OC(=O)Oc1ccccc1OC | – | -3.25%
39 | CCCCCCCC/C=C\CCCCCCCC(N)=O | – | -2.37%
40 | CCCOc1ccc2nc(NC(=O)OC)[nH]c2c1 | – | 3.71%

— PubChem BioAssay (Tox21)
